# Measurements reported in ChEMBL document CHEMBL3988442, “University of Dundee, Small-Polar-MMV Screening Library” (2021).
# For some of these results: Results with a measured potency or affinity are listed apart.
# Key:
# Set-up in all cases: scale not given: direction of the effect not stated beside the values
# [1] = molecular target: Protein translocase subunit SecA (Escherichia coli (strain K12)) (UniProt P10408); assay: Assay to Identify E. coli SecA ATPase Inhibitors; type: functional; details: 30 µM
# Protein translocase subunit SecA (Escherichia coli (strain K12)), sequence (P10408 whole entry): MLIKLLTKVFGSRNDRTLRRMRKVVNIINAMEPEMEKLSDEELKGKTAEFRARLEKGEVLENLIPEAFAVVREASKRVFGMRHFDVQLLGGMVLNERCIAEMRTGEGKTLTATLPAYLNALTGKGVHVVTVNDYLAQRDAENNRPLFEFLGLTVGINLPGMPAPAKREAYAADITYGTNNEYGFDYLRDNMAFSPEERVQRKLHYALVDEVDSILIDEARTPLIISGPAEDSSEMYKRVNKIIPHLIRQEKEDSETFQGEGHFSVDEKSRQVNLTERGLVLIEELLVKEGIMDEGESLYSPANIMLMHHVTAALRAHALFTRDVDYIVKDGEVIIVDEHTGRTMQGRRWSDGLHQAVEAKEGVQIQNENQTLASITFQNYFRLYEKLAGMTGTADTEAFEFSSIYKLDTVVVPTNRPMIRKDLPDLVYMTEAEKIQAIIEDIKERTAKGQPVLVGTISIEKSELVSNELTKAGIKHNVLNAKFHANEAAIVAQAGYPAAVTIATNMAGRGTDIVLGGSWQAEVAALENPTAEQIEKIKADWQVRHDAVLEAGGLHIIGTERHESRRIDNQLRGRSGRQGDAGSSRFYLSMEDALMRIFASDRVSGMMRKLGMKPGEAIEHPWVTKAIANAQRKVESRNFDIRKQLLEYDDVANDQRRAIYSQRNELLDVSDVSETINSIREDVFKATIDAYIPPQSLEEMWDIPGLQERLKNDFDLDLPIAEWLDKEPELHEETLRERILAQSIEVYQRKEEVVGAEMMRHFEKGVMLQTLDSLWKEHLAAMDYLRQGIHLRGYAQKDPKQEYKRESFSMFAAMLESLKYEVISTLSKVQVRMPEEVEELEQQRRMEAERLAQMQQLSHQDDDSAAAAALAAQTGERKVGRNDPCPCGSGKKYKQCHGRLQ
# [2] = molecular target: T1, Ubiquitin-activating enzyme e1, putative (Leishmania donovani (strain BPK282A1)) (UniProt E9BSI1); assay: Leishmania donovani Ubiquitin Activating Enzyme (LdE1); type: functional; details: 30 µM
# T1 sequence (whole entry): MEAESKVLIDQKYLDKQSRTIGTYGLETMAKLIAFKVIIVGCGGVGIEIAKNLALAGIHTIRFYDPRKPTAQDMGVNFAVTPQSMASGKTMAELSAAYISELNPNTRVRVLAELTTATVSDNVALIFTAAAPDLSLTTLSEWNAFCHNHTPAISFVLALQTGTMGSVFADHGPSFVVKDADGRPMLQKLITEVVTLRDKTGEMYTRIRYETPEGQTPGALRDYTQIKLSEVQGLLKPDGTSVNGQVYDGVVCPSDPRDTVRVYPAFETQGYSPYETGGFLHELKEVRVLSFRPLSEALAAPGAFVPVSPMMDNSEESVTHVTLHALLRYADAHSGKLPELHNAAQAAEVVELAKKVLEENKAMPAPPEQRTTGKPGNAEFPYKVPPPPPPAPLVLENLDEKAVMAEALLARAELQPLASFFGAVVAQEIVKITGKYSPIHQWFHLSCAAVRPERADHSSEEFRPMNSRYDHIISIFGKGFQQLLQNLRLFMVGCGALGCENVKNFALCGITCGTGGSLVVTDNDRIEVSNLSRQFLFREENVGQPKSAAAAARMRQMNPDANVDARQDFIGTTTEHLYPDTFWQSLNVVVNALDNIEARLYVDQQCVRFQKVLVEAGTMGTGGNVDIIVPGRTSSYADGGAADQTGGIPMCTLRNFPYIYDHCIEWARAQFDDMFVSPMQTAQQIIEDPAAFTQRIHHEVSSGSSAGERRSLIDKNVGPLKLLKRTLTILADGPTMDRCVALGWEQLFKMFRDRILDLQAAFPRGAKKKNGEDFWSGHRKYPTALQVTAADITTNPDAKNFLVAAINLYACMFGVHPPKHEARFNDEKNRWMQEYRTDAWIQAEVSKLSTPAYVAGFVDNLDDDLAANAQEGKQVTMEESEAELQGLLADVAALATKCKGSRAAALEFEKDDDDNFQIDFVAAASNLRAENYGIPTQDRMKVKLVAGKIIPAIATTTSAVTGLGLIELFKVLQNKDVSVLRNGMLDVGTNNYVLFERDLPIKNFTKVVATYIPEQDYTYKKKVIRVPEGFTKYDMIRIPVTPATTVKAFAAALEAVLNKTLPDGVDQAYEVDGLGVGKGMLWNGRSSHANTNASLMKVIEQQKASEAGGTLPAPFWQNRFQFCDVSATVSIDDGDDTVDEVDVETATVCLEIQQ
# [3] = molecular target: AMP-activated protein kinase, AMPK (Homo sapiens) (UniProt P54646+O43741+P54619+Q9UGJ0+Q9Y478+Q13131+Q9UGI9); assay: AMP-dependent Kinase enzyme assay. An in vitro enzyme assay that detects ADP turnover that is directly proportional to AMPK activity. This uses naive AMPK that is activated during the assay with MK-8722; type: functional; details: 30 µM
# [4] = molecular target: Sialic acid-binding Ig-like lectin 9 (Homo sapiens) (UniProt Q9Y336); assay: Hs-Siglec9 ALPHAscreen SOP 20170721; details: 10 µM
# Sialic acid-binding Ig-like lectin 9 (Homo sapiens), sequence (Q9Y336 whole entry): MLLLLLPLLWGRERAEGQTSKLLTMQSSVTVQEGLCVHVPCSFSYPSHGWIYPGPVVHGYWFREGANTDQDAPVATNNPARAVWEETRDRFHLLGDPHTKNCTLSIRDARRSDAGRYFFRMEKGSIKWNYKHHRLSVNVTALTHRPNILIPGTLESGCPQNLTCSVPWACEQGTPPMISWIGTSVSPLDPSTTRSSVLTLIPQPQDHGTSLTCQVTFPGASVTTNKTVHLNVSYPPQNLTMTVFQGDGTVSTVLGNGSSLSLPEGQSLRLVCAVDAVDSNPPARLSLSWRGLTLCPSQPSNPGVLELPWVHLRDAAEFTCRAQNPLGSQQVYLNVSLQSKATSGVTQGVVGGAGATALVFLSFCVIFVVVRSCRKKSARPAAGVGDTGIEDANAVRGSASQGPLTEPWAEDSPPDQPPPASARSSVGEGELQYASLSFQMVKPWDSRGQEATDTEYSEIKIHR
# [5] = system: Trypanosoma cruzi; assay: Trypanosoma cruzi phosphomannomutase and mannose-1-phosphate guanylyltransferase assay; type: functional; details: 10 µM
# [6] = molecular target: T2, Arginase-2, mitochondrial (Homo sapiens) (UniProt P78540); assay: in vitro enzyme assay to detect the production of urea directly proportional to the activity of Arginase II; type: functional; details: 33.3 µM; note: in the data most compounds retested in dose-response had high values
# T2 sequence (whole entry): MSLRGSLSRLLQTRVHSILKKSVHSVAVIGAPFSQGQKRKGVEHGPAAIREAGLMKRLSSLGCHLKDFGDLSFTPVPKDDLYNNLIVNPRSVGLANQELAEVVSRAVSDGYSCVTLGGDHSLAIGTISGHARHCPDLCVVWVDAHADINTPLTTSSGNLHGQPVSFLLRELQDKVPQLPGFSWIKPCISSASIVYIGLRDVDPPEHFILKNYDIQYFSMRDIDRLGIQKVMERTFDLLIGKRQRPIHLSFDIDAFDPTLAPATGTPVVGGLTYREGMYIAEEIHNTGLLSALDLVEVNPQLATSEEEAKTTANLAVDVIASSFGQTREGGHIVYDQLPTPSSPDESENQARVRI
# [7] = molecular target: T3, Proteasome subunit beta (Trypanosoma cruzi) (UniProt O96673); assay: Trypanosoma cruzi proteasome chymotrypsin-like activity (TcProtChymo) assay.; note: in the data most compounds retested in dose-response had high values; type: functional; details: 9.37 µM
# T3 sequence (whole entry): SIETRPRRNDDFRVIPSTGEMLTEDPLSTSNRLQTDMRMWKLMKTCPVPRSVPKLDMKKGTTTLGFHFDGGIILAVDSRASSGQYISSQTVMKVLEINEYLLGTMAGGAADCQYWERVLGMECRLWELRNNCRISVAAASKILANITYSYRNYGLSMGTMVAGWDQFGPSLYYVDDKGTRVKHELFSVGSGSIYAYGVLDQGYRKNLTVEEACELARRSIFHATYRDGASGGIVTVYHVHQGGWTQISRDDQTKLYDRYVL
# [8] = species: Homo sapiens; assay: To identify inhibition of the IFN signalling (Jak-Stat) pathway via expression of an eGFP reporter gene under the control of an IFN-stimulated response element (ISRE) containing MxA promoter.; type: functional; details: 30 µM
# [9] = molecular target: T4, Tyrosyl-tRNA synthetase, putative (Trypanosoma cruzi (strain CL Brener)) (UniProt Q4DSP6); assay: Trypanosoma cruzi tyrosyl tRNA synthetase (TcYRS) _High Tyrosine SOP; type: functional; details: 30 µM; note: in the data most compounds retested in dose-response had high values
# T4 sequence (whole entry): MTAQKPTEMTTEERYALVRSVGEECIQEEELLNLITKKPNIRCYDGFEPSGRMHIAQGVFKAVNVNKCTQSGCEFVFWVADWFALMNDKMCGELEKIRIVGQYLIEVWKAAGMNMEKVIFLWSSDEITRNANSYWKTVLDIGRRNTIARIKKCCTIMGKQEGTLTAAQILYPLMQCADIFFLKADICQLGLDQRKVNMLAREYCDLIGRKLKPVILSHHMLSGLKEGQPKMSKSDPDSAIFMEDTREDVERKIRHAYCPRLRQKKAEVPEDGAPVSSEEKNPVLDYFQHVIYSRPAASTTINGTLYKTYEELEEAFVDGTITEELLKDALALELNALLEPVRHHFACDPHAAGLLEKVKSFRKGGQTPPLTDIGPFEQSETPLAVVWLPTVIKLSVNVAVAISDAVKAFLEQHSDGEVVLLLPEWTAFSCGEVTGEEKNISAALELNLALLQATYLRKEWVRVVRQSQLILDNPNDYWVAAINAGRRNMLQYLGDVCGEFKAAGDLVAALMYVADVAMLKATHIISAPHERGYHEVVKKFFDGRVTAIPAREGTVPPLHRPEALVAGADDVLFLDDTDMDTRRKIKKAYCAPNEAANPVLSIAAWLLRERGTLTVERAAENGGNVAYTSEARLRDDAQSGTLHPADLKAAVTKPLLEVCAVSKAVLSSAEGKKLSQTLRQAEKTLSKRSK
# [10] = molecular target: T4, Tyrosyl-tRNA synthetase, putative (Trypanosoma cruzi (strain CL Brener)); assay: Trypanosoma cruzi tyrosyl tRNA synthetase (TcYRS) SOP; type: functional; details: 30 µM
# [11] = molecular target: Chromo domain-containing protein 1 (Saccharomyces cerevisiae (strain ATCC 204508 / S288c) (Baker's yeast)) (UniProt P32657); assay: ScCHD-1 Enzyme Inhibition Assay; type: functional; details: 30 µM; note: in the data most compounds retested in dose-response had high values
# Chromo domain-containing protein 1 (Saccharomyces cerevisiae (strain ATCC 204508 / S288c) (Baker's yeast)), sequence (P32657 whole entry, the tested form may be a part): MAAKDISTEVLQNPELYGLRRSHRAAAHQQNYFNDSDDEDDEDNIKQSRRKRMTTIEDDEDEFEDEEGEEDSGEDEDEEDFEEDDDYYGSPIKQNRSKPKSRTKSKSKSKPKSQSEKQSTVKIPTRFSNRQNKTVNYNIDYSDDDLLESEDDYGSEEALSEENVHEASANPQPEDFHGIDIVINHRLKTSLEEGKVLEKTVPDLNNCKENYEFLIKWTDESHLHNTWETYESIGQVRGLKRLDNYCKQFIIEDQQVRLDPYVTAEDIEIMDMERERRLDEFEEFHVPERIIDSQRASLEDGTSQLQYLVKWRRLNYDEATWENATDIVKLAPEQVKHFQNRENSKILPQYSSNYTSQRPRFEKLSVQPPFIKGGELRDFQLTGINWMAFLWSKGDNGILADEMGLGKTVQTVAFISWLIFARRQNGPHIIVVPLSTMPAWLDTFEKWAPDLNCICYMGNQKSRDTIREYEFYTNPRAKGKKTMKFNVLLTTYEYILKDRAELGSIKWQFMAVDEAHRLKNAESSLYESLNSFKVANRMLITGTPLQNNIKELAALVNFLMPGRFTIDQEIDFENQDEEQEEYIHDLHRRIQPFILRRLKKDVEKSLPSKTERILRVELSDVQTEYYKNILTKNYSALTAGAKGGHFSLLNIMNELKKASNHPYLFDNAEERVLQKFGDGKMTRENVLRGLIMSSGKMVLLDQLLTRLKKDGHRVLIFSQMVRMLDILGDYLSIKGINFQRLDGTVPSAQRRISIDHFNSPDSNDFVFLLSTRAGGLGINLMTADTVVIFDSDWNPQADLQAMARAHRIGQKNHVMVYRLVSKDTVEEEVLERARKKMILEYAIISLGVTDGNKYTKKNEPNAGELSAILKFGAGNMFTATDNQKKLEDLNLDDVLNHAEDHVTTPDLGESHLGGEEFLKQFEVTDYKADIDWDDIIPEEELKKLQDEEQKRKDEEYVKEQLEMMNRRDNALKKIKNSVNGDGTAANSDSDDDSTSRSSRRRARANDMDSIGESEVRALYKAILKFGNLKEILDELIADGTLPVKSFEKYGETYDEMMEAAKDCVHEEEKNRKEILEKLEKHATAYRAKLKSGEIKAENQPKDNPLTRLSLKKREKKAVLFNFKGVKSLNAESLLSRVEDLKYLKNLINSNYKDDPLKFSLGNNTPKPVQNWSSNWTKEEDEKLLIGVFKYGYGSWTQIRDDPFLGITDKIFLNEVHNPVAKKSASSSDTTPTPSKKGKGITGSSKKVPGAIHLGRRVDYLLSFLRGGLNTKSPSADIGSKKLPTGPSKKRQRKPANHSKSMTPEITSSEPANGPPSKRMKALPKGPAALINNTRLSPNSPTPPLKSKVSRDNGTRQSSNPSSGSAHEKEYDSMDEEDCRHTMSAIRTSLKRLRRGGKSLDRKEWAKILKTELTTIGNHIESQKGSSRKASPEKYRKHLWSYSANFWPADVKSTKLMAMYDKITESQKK
SMILES,Percent Effect [1],Percent Effect [2],Percent Effect [3],Percent Effect [4],Percent Effect [5],Percent Effect [6],Percent Effect [7],Percent Effect [8],Percent Effect [9],Percent Effect [10],Percent Effect [11]
COc1cc(C(=O)N(Cc2ccco2)C2CC2)cc2c1OCCO2,-0.29%,-2.63%,8.94%,6.17%,-1.46%,-5.92%,6.81%,6.99%,2.13%,2.6%,0.909%
c1csc(CN2Cc3nccn3CC(Cn3cncn3)C2)n1 (stereo not given),1.97%,2.74%,0.961%,63.8%,-0.794%,3.19%,11.2%,-1.52%,4.17%,13.6%,-0.0341%
CCc1ncc2c(n1)CN(C(=O)COC)C2,-3.52%,8.22%,-3.13%,-3.99%,2.55%,1.36%,12.1%,8.48%,9.68%,22.5%,-4.35%
CCOc1ncccc1NC(=O)N1CCc2ccccc2C1,-2.4%,-5.41%,-19.1%,3.06%,-2.14%,7.95%,0%,-3.53%,-1.98%,-1.22%,9.66%
Cn1cc(C2CC(=O)NC23CCN(c2ncc(F)cn2)CC3)cn1 (stereo not given),0.954%,16%,3.9%,5.28%,-4.25%,-16.3%,3.08%,16.6%,1.04%,17.5%,-4.13%
CC(C)N(C)Cc1cnc2n1CCN(C(=O)NC1CCCC1)C2,-1.5%,0%,9.85%,-1.01%,-7.09%,3.96%,13.7%,7.83%,1.06%,1.28%,0.39%
Cc1nc(-c2ccsc2)ccc1C(=O)NCCC(=O)N1CCCC1,-5.91%,13.2%,-2.05%,5.21%,6.2%,1.15%,3.34%,-2.2%,-1.47%,9.76%,-11.3%
COc1ccc(C(=O)NCC(c2cccn2C)N2CCCC2)c(OC)c1 (stereo not given),-5.97%,13%,-5.29%,-1.12%,1.08%,-1.94%,18.3%,-21.8%,6.35%,11.5%,-8.35%
CCN(Cc1nc2c(cnn2C)c(=O)[nH]1)c1cccc(F)c1,-1.38%,11.4%,6.32%,2.17%,-2.36%,-6.24%,15.3%,9.49%,1.04%,15.2%,-15.7%
Cc1ccc(C(=O)NCCCN2CCOCC2)c(Cl)c1,-2.82%,2.6%,2.57%,5.34%,6.79%,-2.76%,4.33%,18.2%,3.23%,11.1%,108%
CNC(=O)c1cc2c(nc1N(C)C)CCN(S(=O)(=O)C1CC1)CC2,-2.36%,10.4%,-2.46%,-6.22%,-10.8%,9.68%,8.7%,0.586%,-3.17%,-3.85%,-7.64%
CCS(=O)(=O)N1CCC(c2nc3ccc(-c4ccccc4)cn3n2)CC1,-0.159%,-2.74%,-1.18%,0.509%,5.75%,0.399%,10%,-3.81%,-24%,8.64%,2.57%
COc1ccc(CNC(=O)Nc2cccnc2N2CCCC2)cc1O,-2.46%,16.2%,-3.7%,16.1%,4.81%,-7.62%,1.62%,7.88%,2.46%,16.1%,-7.7%
CC(=O)N1CCC[C@H]1C(=O)NCCOc1cccc(Cl)c1,-0.692%,7.79%,-8.32%,-3.36%,4.31%,4.98%,13.7%,12.4%,6.8%,24.4%,-9.94%
CC1(C(=O)N2CCOCC2)CN(Cc2ccccn2)CCO1 (stereo not given),-7.59%,1.35%,-5.87%,-5.46%,-4.35%,-5.8%,9.52%,24.2%,1.07%,-3.9%,6.62%
CCNC(=O)c1ccoc1CN1c2ccccc2CC1C (stereo not given),-3.54%,2.74%,7.91%,9.27%,-3.97%,2.4%,12.4%,5.41%,4.17%,11.1%,1.31%
COCCN(C)Cc1ccc(OC)c(OC(F)F)c1,-0.72%,0%,2.88%,0.875%,-20.8%,6.9%,0.499%,-9.7%,-1.07%,-6.17%,2.42%
CCc1ccc(CN2CC[C@H]3C[C@H](c4nnc(C)[nH]4)O[C@@H]3C2)o1,-2%,0%,-2.87%,34.9%,9.52%,-6.79%,17.2%,9.84%,0%,-1.24%,-3.68%
Cc1nc(C)n(C2CCCN(C(=O)COCc3ccccc3)C2)n1 (stereo not given),-0.388%,0%,25.2%,9.37%,2.25%,1.78%,-4.22%,4.38%,3.88%,12.2%,-7.13%
Cc1ccc(-n2nnc(C(=O)Nc3cc(C)nn3C)c2C2CC2)cc1,-8.29%,5.41%,1.63%,-1.73%,-3.99%,1.66%,8.98%,33.1%,3.96%,1.22%,1%
